This is an account of results in PubChem BioAssay.

SMILES strings stand for the structures. For part of these data: Results with a measured potency or affinity are listed apart. Activity calls are given as the source filed them.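 Rule for the calls, unless noted: active = fitted half-maximal concentration within 10 nM to 100 µM, steepness 0.5 to 2, significant signal drop, low assay interference; inactive = the rest.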

Test [1] has as its target Cell division control protein 42 homolog (Homo sapiens) (UniProt P60953). Nature of the test: activated mutant Cdc42 GTP-binding inhibitors, dose response, biochemical, multiplex bead flow cytometry, Bodipy-FL-GTP (AID 1333;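 active = fitted half-maximal concentration within the tested dose range, moderate curve steepness, a statistically real signal drop, and little compound fluorescence or tag-binding interference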). Background: A flow cytometer gives signals particle by particle.
Test [2] shares this target. Briefly: wildtype Cdc42 GTP-binding inhibitors, dose response, biochemical, multiplex bead flow cytometry, Bodipy-FL-GTP (AID 1334;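 active = fitted half-maximal concentration within the tested range, moderate curve steepness, significant signal drop, and little compound fluorescence or bead-linkage interference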). The following applies: bead-based flow cytometry, Bodipy-FL-GTP binding to GST-Cdc42; at 100 µM (top of the series) unless noted.
The target in test [3] is GTPase HRas (Homo sapiens) (UniProt P01112). Nature of the test: inhibitors of GTP binding to wildtype Ras, dose response, biochemical, multiplex bead flow cytometry (AID 1335). The following applies: bead-based flow cytometry, Bodipy-GTP binding to GST-Ras; at 100 µM (top of the series) unless noted.
Chain of GTPase HRas (Homo sapiens) (P01112 whole entry, looked up): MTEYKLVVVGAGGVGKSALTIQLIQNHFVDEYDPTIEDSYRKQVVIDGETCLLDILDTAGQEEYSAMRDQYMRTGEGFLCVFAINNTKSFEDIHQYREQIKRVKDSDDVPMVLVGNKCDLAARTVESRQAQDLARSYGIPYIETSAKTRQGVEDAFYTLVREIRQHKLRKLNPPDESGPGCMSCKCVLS
Test [4] has as its system Ras-related protein Rab-7a (dog), GTP binding. Nature of the test: Rab7 GTP binding inhibitors, potency, dose response, biochemical, wildtype, multiplex bead flow cytometry (AID 1336; call rule not given here).
The target in test [5] is Ras-related C3 botulinum toxin substrate 1 (Homo sapiens) (UniProt P63000). Briefly: wildtype Rac1 GTP binding inhibitors, dose response, biochemical, multiplex bead flow cytometry (AID 1340;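 active = dose curve with midpoint inside tested range, moderate steepness, plateau gap beyond fit error, low compound glow and bead-link interference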). Particulars: GST-Rac1 beads, Bodipy-FL-GTP binding; at 100 µM (top of the series) unless noted.
In test [6] the target is GTPase HRas (Homo sapiens) (UniProt P01112). Nature of the test: activated Ras mutant GTP binding inhibitors, dose response, biochemical, multiplex bead flow cytometry (AID 1341;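 active = dose-response curve with midpoint inside the tested range, moderate steepness, significant amplitude and little compound fluorescence or bead-attachment interference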;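 note: GST-tagged constitutively activated Ras mutant immobilized on beads and multiplexed with other GTPases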).

Chain of Cell division control protein 42 homolog (Homo sapiens) (P60953 whole entry, looked up): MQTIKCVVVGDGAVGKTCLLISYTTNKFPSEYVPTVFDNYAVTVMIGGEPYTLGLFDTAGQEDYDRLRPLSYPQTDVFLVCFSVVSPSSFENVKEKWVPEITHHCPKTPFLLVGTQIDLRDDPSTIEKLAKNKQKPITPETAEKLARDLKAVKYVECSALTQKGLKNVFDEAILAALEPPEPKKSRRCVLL

`CCc1ccc(Sc2cc(C(=O)O)c3ccccc3n2)cc1`: the outcome in test [1], in test [4] and in test [6] was inactive. Moreover, in test [2], the fluorescence, percent of control (lower = inhibition) turned out to be 57.8%. In test [3], this compound yielded a GTP binding, percent of control of 86%. For the same compound, the GTP binding signal, raw median fluorescence (lower = inhibition) (MCF (arbitrary fluorescence units)) in test [5] was 31.
Take `Cc1nnc(-n2ncc(C#N)c2N)c2nn(-c3cccc(Cl)c3)c(C)c12`: the result in test [1], in test [4] and in test [6] was inactive. In test [2], this compound came in with a fluorescence, percent of control (lower = inhibition) of 62.8%. This compound also yielded a GTP binding, percent of control in test [3] of 76.8%. Moreover, the GTP binding signal, raw median fluorescence (lower = inhibition) (MCF (arbitrary fluorescence units)) in test [5] turned out to be 198.
For the compound `COc1ccc(S(=O)(=O)N2CCN(CC(=O)Nc3cc(C(F)(F)F)ccc3Cl)CC2)cc1`, the compound was called inactive in test [1], in test [4] and in test [6]. For the same compound, in test [2], the fluorescence, percent of control (lower = inhibition) came out at 84.2%. This compound also showed a GTP binding, percent of control in test [3] of 153%. This compound showed a GTP binding signal, raw median fluorescence (lower = inhibition) (MCF (arbitrary fluorescence units)) in test [5] of 182.
On to `COc1ccc(-c2csc(NC(=O)Cc3cccc4ccccc34)c2C(=O)O)cc1`, for which the call in test [1], in test [4] and in test [6] was inactive. Moreover, in test [2], the fluorescence, percent of control (lower = inhibition) came to 27.2%. The same compound came in with a GTP binding, percent of control in test [3] of 66.7%. This compound showed a GTP binding signal, raw median fluorescence (lower = inhibition) (MCF (arbitrary fluorescence units)) in test [5] of 187.
With `Cc1ccccc1Nc1cc(C(=O)O)c2ccccc2n1`, the compound was called inactive in test [1], in test [4] and in test [6]. For the same compound, the fluorescence, percent of control (lower = inhibition) in test [2] turned out to be 62.2%. The compound also came in with a GTP binding, percent of control in test [3] of 86.6%. Also, the GTP binding signal, raw median fluorescence (lower = inhibition) (MCF (arbitrary fluorescence units)) in test [5] worked out at 32.7.
Consider `CSc1ccc(/C=N/NC(=O)c2cc(O)cc(O)c2)cc1`, for which the compound was classed as inactive in test [1], in test [4] and in test [6]. In addition, the fluorescence, percent of control (lower = inhibition) in test [2] was 33.1%. In test [3], this compound displayed a GTP binding, percent of control of 58.6%. In test [5], this compound yielded a GTP binding signal, raw median fluorescence (lower = inhibition) (MCF (arbitrary fluorescence units)) of 160.
`COc1ccc(/C=C(/C#N)C(=O)Nc2ccc(O)cc2)cc1C(=O)O`: the compound was called inactive in test [1], in test [4] and in test [6]. This compound also returned a fluorescence, percent of control (lower = inhibition) in test [2] of 29.4%. Further, the GTP binding, percent of control in test [3] was 74.4%. Moreover, the GTP binding signal, raw median fluorescence (lower = inhibition) (MCF (arbitrary fluorescence units)) in test [5] is 177.
In the case of `CCOc1cc(/C=C2\SC(=O)N=C2N)ccc1O`, the result in test [1], in test [4] and in test [6] was inactive. The same compound returned a fluorescence, percent of control (lower = inhibition) in test [2] of 40.7%. The compound also had a GTP binding, percent of control in test [3] of 81%. The compound further displayed a GTP binding signal, raw median fluorescence (lower = inhibition) (MCF (arbitrary fluorescence units)) in test [5] of 174.
In the case of `Cc1c(CCC(=O)O)c(=O)oc2cc3occ(-c4ccc(F)cc4)c3cc12`, the compound was called inactive in test [1], in test [4] and in test [6]. This compound came in with a fluorescence, percent of control (lower = inhibition) in test [2] of 29.1%. Also, the GTP binding, percent of control in test [3] stood at 72.6%. In test [5], this compound returned a GTP binding signal, raw median fluorescence (lower = inhibition) (MCF (arbitrary fluorescence units)) of 160.
For `CC(=O)Nc1ccc(NC(=O)CCn2nnc3ccccc32)cc1`, the call in test [1], in test [4] and in test [6] was inactive. In addition, the fluorescence, percent of control (lower = inhibition) in test [2] came out at 35.7%. The GTP binding, percent of control in test [3] came to 81.1%. This compound also registered a GTP binding signal, raw median fluorescence (lower = inhibition) (MCF (arbitrary fluorescence units)) in test [5] of 251.
Consider `CCCCCCOc1ccc(C#CC(=O)c2ccc([N+](=O)[O-])cc2)cc1`, for which the compound was classed as inactive in test [1], in test [4] and in test [6]. For the same compound, the fluorescence, percent of control (lower = inhibition) in test [2] worked out at 54.3%. In test [3], this compound had a GTP binding, percent of control of 199%. The GTP binding signal, raw median fluorescence (lower = inhibition) (MCF (arbitrary fluorescence units)) in test [5] worked out at 56.6.
Take `Cc1ccc(Nc2c(F)c(F)c(F)c(F)c2C(=O)O)cc1`: the compound was classed as inactive in test [1], in test [4] and in test [6]. In addition, in test [2], the fluorescence, percent of control (lower = inhibition) is 84.8%. This compound also had a GTP binding, percent of control in test [3] of 106%. The same compound returned a GTP binding signal, raw median fluorescence (lower = inhibition) (MCF (arbitrary fluorescence units)) in test [5] of 74.
With `COc1ccc(C(=O)C2CCCN(C(=O)c3cc4nc(C)cc(C)n4n3)C2)cc1F` (centres undefined), the compound was classed as inactive in test [1], in test [4] and in test [6]. For the same compound, the fluorescence, percent of control (lower = inhibition) in test [2] came out at 41.4%. In addition, in test [3], the GTP binding, percent of control came to 95.1%. The same compound displayed a GTP binding signal, raw median fluorescence (lower = inhibition) (MCF (arbitrary fluorescence units)) in test [5] of 274.
Regarding `O=c1c2c(-c3ccccc3)csc2nc2c3ccccc3c(NCCN3CCOCC3)nn12`, the compound was called inactive in test [1], in test [4] and in test [6]. Moreover, in test [2], the fluorescence, percent of control (lower = inhibition) came out at 32.1%. The compound further gave a GTP binding, percent of control in test [3] of 66.4%. The GTP binding signal, raw median fluorescence (lower = inhibition) (MCF (arbitrary fluorescence units)) in test [5] stood at 168.
